Source: PubChem
This is a sample that favours compounds with a hit; in the whole collection about 3.5% have one here.
MITF primary – inhibitors of human MITF; O75030; AlphaScreen MITF homodimerization, bead proximity signal; inhibition, % at 2.6 µM; hit rate 0.91% among 650,000; AID 1259374; in the data active means inhibition above about 50%;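 further: 0% = vehicle wells with protein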
GPR151 ag – human GPR151 activation; Q8TDV0; PathHunter beta-arrestin GPR151 cells, luminescence; activation, % at 11.2 µM; hit rate 1% among 650,000; in the data active means activation above about 4.9%;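 further: 0% = median of compound wells and 100% = cells with positive control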
FBW7 activator – activators of human E3 ligase FBW7; Q969H0; AlphaScreen FBW7–phospho-cyclin E peptide binding, activator screen; normalized activity (activation), % at 26.1 µM; hit rate 0.13% among 650,000; AID 1259310; in the data active means normalized activity above about 1.9%;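 further: purified mutant Fbw7 with reduced substrate affinity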
Target sequence (Q969H0 whole entry, looked up): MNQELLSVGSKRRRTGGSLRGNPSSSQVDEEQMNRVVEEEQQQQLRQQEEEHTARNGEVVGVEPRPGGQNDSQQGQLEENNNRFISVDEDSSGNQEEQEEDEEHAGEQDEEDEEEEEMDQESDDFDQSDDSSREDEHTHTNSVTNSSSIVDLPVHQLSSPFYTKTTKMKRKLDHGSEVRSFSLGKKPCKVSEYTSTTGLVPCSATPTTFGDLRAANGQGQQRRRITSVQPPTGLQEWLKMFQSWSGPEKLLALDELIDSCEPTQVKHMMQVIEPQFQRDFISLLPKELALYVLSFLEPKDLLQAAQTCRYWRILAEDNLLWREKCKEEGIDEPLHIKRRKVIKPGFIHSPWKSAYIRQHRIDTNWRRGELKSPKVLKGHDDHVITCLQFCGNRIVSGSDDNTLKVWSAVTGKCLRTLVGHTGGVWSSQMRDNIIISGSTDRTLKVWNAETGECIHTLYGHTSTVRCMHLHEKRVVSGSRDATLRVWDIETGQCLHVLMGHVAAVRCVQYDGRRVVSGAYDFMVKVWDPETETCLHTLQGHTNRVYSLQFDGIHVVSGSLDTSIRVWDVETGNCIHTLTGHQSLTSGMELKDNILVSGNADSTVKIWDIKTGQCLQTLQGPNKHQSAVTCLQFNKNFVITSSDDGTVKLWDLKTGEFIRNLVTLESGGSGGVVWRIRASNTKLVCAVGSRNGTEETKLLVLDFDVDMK
TEAD-YAP inh – TEAD-YAP interaction inhibition | HEK-TIYL cells, TEAD-Gal4/YAP UAS-luciferase luminescence | inhibition, % at 9.12 µM | hit rate 1.4% among 640,000; in the data active means inhibition above about 32%;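 further: 0% = median of test compound wells and 100% = reference inhibitor wells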
GPR151 conf act – human GPR151 activation, confirmation screen. shares compounds with GPR151 ag. GPR151 PathHunter beta-arrestin cells, luminescence, 90 min; % of EA-reagent control over plate median. activation, % at 11.2 µM. 6,700 tested, under 10 active;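 active means mean percent activation across replicates above the confirmation screen cutoff of 4.91%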
GPR119 counter – activates human GPR119 in a GPR151 counter-screen; GPR119 PathHunter beta-arrestin cells, luminescence, 90 min; 0 = compound-well median, 100 = enzyme-acceptor control; shares compounds with GPR151 ag; hit rate 0.3% among 6,700; activation, % at 11.2 µM; AID 1508611;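 active means mean percent activation in the counterscreen above 29.09%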;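 further: counterscreen on off-target GPR119 to flag nonselective hits from the GPR151 activator screen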
An asterisk follows results filed as active; ! = repeats disagree.

Results for C(=N/n1cnnc1)/c1ccc(N2CCCCC2)cc1 ?
MITF primary: -16; GPR151 ag: -1; FBW7 activator: 0; TEAD-YAP inh: -3

What do the screens show for `O=C(CN1C(=O)C2C3C=CC(C3)C2C1=O)N1CCN(c2ccccc2)CC1` (stereo not given)?
MITF primary: 15; GPR151 ag: 5.5*; FBW7 activator: 0; TEAD-YAP inh: -3; GPR151 conf act: 0; GPR119 counter: 0

Results for O=C1OC(c2ccc(-c3ccccc3)cc2)=N/C1=C\c1cccnc1 ?
MITF primary: 2; GPR151 ag: 14*; FBW7 activator: 0; TEAD-YAP inh: 4; GPR151 conf act: -1; GPR119 counter: -5

What do the screens show for `Cc1cc(N2C(=O)NC(=O)/C(=C\c3ccccc3OCC#N)C2=O)ccc1Br`?
MITF primary: -7; GPR151 ag: 5.6*; FBW7 activator: 0; TEAD-YAP inh: 0; GPR151 conf act: 1; GPR119 counter: 19

What do the screens show for `O=C(CN(Cc1ccccc1)S(=O)(=O)c1cc(Cl)ccc1Cl)N1CCCC1`?
MITF primary: 22; GPR151 ag: 3; FBW7 activator: 0; TEAD-YAP inh: -2

What do the screens show for `COCC(=O)N1CCCc2ccc(NS(=O)(=O)c3cc(C)ccc3C)cc21`?
MITF primary: 6; GPR151 ag: 6.8*; FBW7 activator: 0; TEAD-YAP inh: 14; GPR151 conf act: 0; GPR119 counter: 0

Results for CC(Sc1nnc(-c2ccncc2)o1)C(N)=O (stereo not given) ?
MITF primary: 5; GPR151 ag: -1; FBW7 activator: 0; TEAD-YAP inh: 1

What do the screens show for `CCC(C)c1ccc(NC(=S)NN2CCOCC2)cc1` (stereo not given)?
MITF primary: 21; GPR151 ag: 23*; FBW7 activator: 0; TEAD-YAP inh: -53; GPR151 conf act: 0; GPR119 counter: 9

How did CC(=O)N1CCSc2cc(S(=O)(=O)Nc3ccc(Cl)cc3)ccc21 do in these assays?
MITF primary: 1; GPR151 ag: 5.0*; FBW7 activator: 0; TEAD-YAP inh: 4; GPR151 conf act: 0; GPR119 counter: 2

What do the screens show for `O=C(CC1(c2ccccc2)CC(=O)N(Cc2cccnc2)C1=O)N1CC[C@@H]2CCCC[C@H]2C1` (stereo not given in full)?
MITF primary: 3; GPR151 ag: 9.5*; FBW7 activator: 0; TEAD-YAP inh: -4; GPR151 conf act: -1; GPR119 counter: -2

How did CCOc1ccc(OCC(=O)Nc2ccccc2CC)cc1 do in these assays?
MITF primary: 2; GPR151 ag: -1; FBW7 activator: 0; TEAD-YAP inh: -8

What do the screens show for `CC(=O)N(C1=C(Cl)C(=O)c2ccccc2C1=O)c1ccc(Br)cc1`?
MITF primary: 18; GPR151 ag: 0; FBW7 activator: 0; TEAD-YAP inh: 11

What do the screens show for `O=C(NCc1ccc(Cl)cc1Cl)c1ccccn1`?
MITF primary: 2; GPR151 ag: 7.8*; FBW7 activator: 0; TEAD-YAP inh: 2; GPR151 conf act: 0; GPR119 counter: 3

How did CCOC(=O)c1c(NC(N)=O)sc2c1CCCCC2 do in these assays?
MITF primary: -3; GPR151 ag: 4; FBW7 activator: 0; TEAD-YAP inh: 5

What do the screens show for `CCOc1ccc(NC(=O)Cc2cccc3c(S(=O)O)cccc23)cc1`?
MITF primary: -3; GPR151 ag: -7; FBW7 activator: 0; TEAD-YAP inh: -31

How did COc1ccc(Cc2nnc(N/N=C/c3cccs3)[nH]c2=O)cc1OC do in these assays?
MITF primary: -9; GPR151 ag: -1; FBW7 activator: -1; TEAD-YAP inh: 4

What do the screens show for `COc1ccc(OCC(=O)Nc2ncc(Cc3ccc(Br)cc3)s2)cc1`?
MITF primary: -159; GPR151 ag: -1; FBW7 activator: 1; TEAD-YAP inh: 1

How did CC12CN3CC(C)(CN(C1)C3c1ccccc1Cl)C2 (stereo not given) do in these assays?
MITF primary: 9; GPR151 ag: 5.5*; FBW7 activator: 0; TEAD-YAP inh: 5; GPR151 conf act: -1; GPR119 counter: -5

Results for NNC(=O)c1cc(-c2ccc(O)cc2)nc2ccc(Br)cc12 ?
MITF primary: 3; GPR151 ag: 1; FBW7 activator: 0; TEAD-YAP inh: 4

What do the screens show for `COc1ccc(-c2ccc(C(=O)NC3CC3)s2)cc1`?
MITF primary: -2; GPR151 ag: -12; FBW7 activator: 0; TEAD-YAP inh: 9

What do the screens show for `COc1ccc(S(=O)(=O)Nc2cccc([N+](=O)[O-])c2)cc1C`?
MITF primary: -6; GPR151 ag: -1; FBW7 activator: 0; TEAD-YAP inh: 2

How did CC(=O)Nc1cccc(NC(C)=C(C#N)C#N)c1 do in these assays?
MITF primary: -2; GPR151 ag: 5.2*; FBW7 activator: 0; TEAD-YAP inh: 2; GPR151 conf act: 1; GPR119 counter: 3

Results for c1ccc(Nc2nc(Nc3ccc4c(c3)OCO4)c3[nH]cnc3n2)cc1 ?
MITF primary: 6; GPR151 ag: 3; FBW7 activator: 0; TEAD-YAP inh: 19

Results for COc1ccc(Cl)cc1NC(=O)CSc1nc(=O)n2ccccc2n1 ?
MITF primary: 5; GPR151 ag: 5.7*; FBW7 activator: 0; TEAD-YAP inh: 3; GPR151 conf act: 0; GPR119 counter: -15

Results for COc1ccc(CNC(=O)c2ccc(NS(C)(=O)=O)cc2)cc1 ?
MITF primary: -2; GPR151 ag: 4.9*; FBW7 activator: 0; TEAD-YAP inh: 4; GPR151 conf act: 1; GPR119 counter: 12

Results for CN(C)c1ncc(CN2CCN(Cc3ccc(F)cc3)C(CCO)C2)s1 (stereo not given) ?
MITF primary: -2; GPR151 ag: 4; FBW7 activator: 0; TEAD-YAP inh: -7

What do the screens show for `O=C(Nc1ccc(N2CCCCC2)cc1)c1cc([N+](=O)[O-])ccc1N1CCOCC1`?
MITF primary: 11; GPR151 ag: 0; FBW7 activator: 0; TEAD-YAP inh: 7

What do the screens show for `COC(=O)c1ccc(NC(=S)NCCO)cc1`?
MITF primary: 13; GPR151 ag: 6.3*; FBW7 activator: 0; TEAD-YAP inh: -3; GPR151 conf act: 1; GPR119 counter: 3

What do the screens show for `CS(=O)(=O)N1CCN(C(=O)c2ccccc2Cl)CC1`?
MITF primary: -8; GPR151 ag: 0; FBW7 activator: 0; TEAD-YAP inh: -3

Results for O=C1/C(=C/c2ccc([N+](=O)[O-])cc2)SC(=Nc2ccccc2)N1c1ccccc1 ?
MITF primary: -5; GPR151 ag: 0; FBW7 activator: 0; TEAD-YAP inh: -3
